Compound activity from PubChem BioAssay.
Most compounds without a hit are left out; they make up all but 4.4% or so of the library.
SKKanGAS inh: S. pyogenes SKKanGAS growth inhibitors in kanamycin, primary screen, streptokinase expression inhibitor project, SKKanGAS strain, BacTiter-Glo luminescence | actives 1.3% (n = 300,000) | 6 h | AID 1662, 2009 | inhibition, % at 7.5 µM;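 active = mean replicate score, as percent of positive control median, at least 50; inconclusive = mean below 50 but one replicate at or above 50; inactive = mean and every replicate below 50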;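 also: strain carries kanamycin resistance gene driven by streptokinase promoter and grows in 40 µg/ml kanamycin; loss of luminescence reflects streptokinase promoter inhibition or plain growth inhibition; 0% = median of DMSO wells and 100% = positive control at its reference dose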
tim23-1 inh: growth inhibitors of tim23-1 mutant yeast, primary screen, luminescence, uHTS. S. cerevisiae tim23-1 growth, BacTiter-Glo luminescence, 24 h. inhibition, % at 20 µM. actives 1.3% (n = 330,000). AID 463212, 2010;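 active = growth inhibition of the mutant yeast at or above 50%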;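 also: temperature-sensitive mutant grown at 25 °C; plate controls were DMSO-treated mutant yeast for no effect and medium wells lacking yeast for full effect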
PfHsp90 set2: growth inhibition of PfHsp90-expressing yeast, primary screen, antimalarial PfHsp90 inhibitor project, S. cerevisiae, BacTiter-Glo luminescence, single point, set 2; BacTiter-Glo ATP, 48 h; yeast lacking PDR1 and PDR3 efflux regulators; inhibition, % at 9.4 µM; actives 0.32% (n = 310,000); AID 504621, 2011;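 active = every replicate shows inhibition above about 80%, whatever the replicate mean, limit read from the data; inconclusive = mean inhibition reaches the set limit but some replicate falls short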;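 also: 0% = DMSO neutral controls and 100% = 20 µM radicicol positive controls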
tim10-1 inh: growth inhibitors of tim10-1 mutant yeast, primary screen, luminescence, uHTS | inhibition, % at 20 µM | S. cerevisiae tim10-1 ts strain growth, BacTiter-Glo, 24 h | actives 2.2% (n = 330,000);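 active = inhibition of at least 40%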;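 also: mutant grown at 25 °C; 0% = DMSO wells with yeast and 100% = wells holding no yeast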
TIM10 inh: growth inhibitors of isogenic TIM10 control yeast, primary screen, counter-screen for tim10-1 yeast inhibitor project, luminescence, uHTS | S. cerevisiae TIM10 strain growth, BacTiter-Glo luminescence, 24 h | inhibition, % at 10 µM | actives 1.4% (n = 330,000) | AID 463195, 2010;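 active = inhibition of 40% or more at the single tested concentration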;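 also: wild-type TIM10 isogenic control strain grown at permissive 25 °C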
An asterisk follows results filed as active; u = inconclusive; x = not tested or not shown.

SMILES	SKKanGAS inh	tim23-1 inh	PfHsp90 set2	tim10-1 inh	TIM10 inh
Cc1ccc(C(=O)NC(=S)NNC(=O)COc2ccccc2C)cc1	118*	-10	x	7	-6
CCCCC(=O)OCC(=O)N1N=C(c2c[nH]c3ccccc23)C(O)C1c1ccc(OC)cc1 (centres undefined)	29	8	-7	35	7
COc1ccc2c(c1)c1ncn(CCN3CCCC3)c(=O)c1n2C	3	4	-21	17	-21
COc1ccc2c(c1)c(=O)oc1c(C)c(OCc3ccc(C(=O)O)cc3)ccc12	52*	x	-11	x	x
Cc1cccc(N2CCN(C(=O)C34CC5CC(CC(C5)C3)C4)CC2)c1C	83*	9	-14	28	31
Cc1oc2c(c1C(=O)c1ccc(Cl)cc1)C(=O)C(=O)c1ccccc1-2	75*	x	x	x	x
COc1ccc2c(c1)/C(=C\c1cccc(/C=C3/C(=O)Nc4ccc(OC)cc43)n1)C(=O)N2	x	x	-4	x	x
COC(=O)c1sc(-c2ccc(C(C)(C)C)cc2)cc1NC(=O)c1ccccc1C(=O)O	54*	35	-19	27	18
COc1ccc(C2=NOC(CNC(N)=S)C2)cc1 (centres undefined)	51*	-3	-1	11	0
O=[N+]([O-])c1ccc(O)c(/C=N/Nc2ncnc3c2cnn3-c2ccccc2)c1	88*	18	6	12	11
COc1cc(/C=C/C(=O)OC2CC3CCC2(C)C3(C)C)ccc1O (centres undefined)	61*	18	-1	20	-2
CC(C)(CNC(=O)c1ccccc1NS(C)(=O)=O)N1CCCCC1	-1	3	-13	-5	15
O=C(CSc1ncnc2c1cnn2-c1ccccc1)NC1CCS(=O)(=O)C1 (centres undefined)	x	7	-3	8	10
Cc1cccnc1NC(=O)c1ccc(Cl)c(S(=O)(=O)N2CCCCC2)c1	-14	-17	0	-5	-9
CN(C)CCN(C(=O)c1cc(Cl)sc1Cl)c1nc2ccc(F)cc2s1	-15	7	-39	8	5
CCCn1c2c(c(O)c(C(=O)Nc3nccs3)c1=O)CCCC2	18	31	-2	23	19
CCCCn1c(N)c(N(CC(C)C)C(=O)CN2C(=O)NC3(CCC(C(C)(C)CC)CC3)C2=O)c(=O)[nH]c1=O (centres undefined)	x	x	-9	x	x
CCN(CC)CCc1nc(-c2ccccc2)no1	x	6	30	4	5
Cc1ccc(C)c(CN2CCCN(Cc3cc(C)ccc3C)S2(=O)=O)c1	72*	11	13	4	3
O=C(COc1ccc(-c2nnco2)cc1)Nc1ccc(C(F)(F)F)cc1	-4	11	20	10	-3
O=C(NC(CO)C(O)c1ccc([N+](=O)[O-])cc1)C(Cl)Cl (centres undefined)	104*	5	-7	3	-2
COC(=O)c1ccccc1NC(=O)COC(=O)Cc1ccc(S(=O)(=O)N2CCOCC2)s1	x	x	-7	x	x
CC(=O)Nc1cccc(C(=O)OCC(=O)N2CCC(c3ccccc3)=N2)c1	-8	15	13	13	11
CCc1nnc(NC(=O)c2cc(S(=O)(=O)N(C)c3ccc(OC)cc3)ccc2Cl)s1	25	8	-3	14	-1
O=C(CC(=O)c1cccs1)c1ccncc1	x	x	6	x	x
SMILES	SKKanGAS inh	tim23-1 inh	PfHsp90 set2	tim10-1 inh	TIM10 inh
CCCSc1nsc(NC(=O)Nc2ccc(F)cc2F)n1	64*	25	5	33	-1
CC(C)OC(=O)/C(C#N)=C/c1cn(C)c2ccccc12	-14	18	-3	20	27
COc1cc(/C=N/Nc2nc3ccccc3s2)cc([N+](=O)[O-])c1O	54*	-5	-45	10	-2
FC(F)(F)c1cc(-c2ccccc2)nc(N2CCCCC2)n1	84*	10	18	9	-9
Cc1ccc(NC(=O)c2ccc(COc3ccccc3)o2)nc1	6	10	-15	24	-1
Cc1cnc(NC(=O)c2cc3c(C)nn(-c4ccccc4)c3s2)s1	107*	-7	x	21	-7
O=C(NC(=S)NNC(=O)c1cccs1)c1ccc(Br)o1	101*	-10	5	16	6
CCC(C)c1ccc(C(C)NC(=S)NC2CCCCC2)cc1 (centres undefined)	50*	35	-94	23	13
CC(=O)c1ccc(NS(=O)(=O)c2ccc(-c3cnc(C4CC4)o3)cc2)cc1	9	20	-18	11	6
O=C(NCC(=O)N1CCCC1)c1ccc(Cl)cc1	4	-3	-6	-21	-12
CCN(C[C@H]1N[C@@](Cc2ccccc2)(C(=O)OC)[C@H]2C(=O)N(Cc3ccccc3)C(=O)[C@@H]12)C(=O)Nc1ccc(C)cc1	x	18	3	16	8
COc1ccc2ncc(S(=O)(=O)c3ccccc3)c(N3CCN(c4ccccc4)CC3)c2c1	67*	-4	-10	5	25
Cc1cc(C)n(-c2nc(N(c3ccccc3)c3ccccc3)nc(-n3nc(C)cc3C)n2)n1	108*	12	x	12	25
O=C(NCCO)c1ccc(Oc2ccc(C(F)(F)F)cc2[N+](=O)[O-])cc1	-1	5	-8	0	0
CN(C)CC(=O)Nc1nc(-c2ccccc2)cs1	-3	-6	-26	-13	-7
COc1ccc(C(=O)O)cc1NC(=S)NC(=O)c1ccc(-c2ccc(Cl)cc2)o1	51*	2	-9	2	11
CC1CCN(C(=O)N2c3ccccc3Sc3ccccc32)CC1	54*	31	-7	5	-1
O=C(Nc1ccc([N+](=O)[O-])cc1)Nc1nc(-c2ccc(Cl)s2)cs1	79*	x	1	x	x
CCN(CC(=O)NCc1ccc(Cl)cc1)C(=O)c1oc2ccccc2c1C	1	11	12	6	-12
Cc1ccccc1N1CCN(C2CCCN(C(=O)c3cn4cccc(C)c4n3)C2)CC1 (centres undefined)	-1	15	8	12	8
Cn1c(=O)c(C#N)c(-c2ccc(F)cc2)c2cc(C(=O)c3cc(Cl)cc(Cl)c3O)cnc21	99*	29	-23	30	22
O=C1C[C@@H]2c3c(cccc3CN1Cc1ccccc1Br)C[C@@H](O)[C@H]2O	x	x	-7	x	x
